Records with an inconclusive call do not appear. A call without a number means that no potency is given here. Activity calls are given as the source filed them. The call rests on the fitted dose curve; in most records, active means well fitted curve in the direction sought with a large enough effect; inconclusive means small, poorly fitted or top-dose-only effect, or another doubt; inactive means no such curve, though single readings can be large; an effect the other way counts as inactive or inconclusive.
Assays:
[1] = qHTS to identify inhibitors of the type 1 interferon - major histocompatibility complex class I in skeletal muscle: primary screen against the NCATS Pharmaceutical Collection (AID 1347407);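 further: luminescence of HiBiT knocked into endogenous HLA-B as interferon-induced MHC class I level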; further: potency means the concentration at half of the fitted maximal effect
Procedure, shortened: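 A qHTS format is used: 8-point, 1:5 compound series with 46 uM top final concentration, applied alongside 4 ng/ml IFN-beta to HLA-B*08:01-HiBiT knock-in myoblasts. Luminescence is measured after 24 h treatment.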

[2] = molecular target: Protein phosphatase 1D (Homo sapiens) (UniProt O15297); test: RapidFire Mass Spectrometry qHTS Assay for Modulators of WT P53-Induced Phosphatase 1 (WIP1) (AID 1347424);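 further: amount of dephosphorylated VEPPL-S-QETFS peptide product formed by WIP1; series mostly up to about 63 µM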
Procedure, shortened: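 Mass-spectrometric measurement of dephosphorylated peptide after a 5 min room-temperature reaction of 10 nM WIP1 with 2 uM phosphopeptide, following 1 h compound preincubation in 30 mM MgCl2 buffer.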

[3] = molecular target: Protein phosphatase 1D (Homo sapiens) (UniProt O15297); test: Rhodamine-PBP qHTS Assay for Modulators of WT P53-Induced Phosphatase 1 (WIP1) (AID 1347425)
Procedure, shortened: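 The read-out is the change in Rhodamine-PBP fluorescence (f1 - f0, ex 525/em 598 nm) as Pi is released, read each minute for 11 min. Final reaction: 5 nM WIP1, 10 uM phosphopeptide VEPPL-pS-QETFS, 10 uM Rh-PBP, 50 mM Tris-HCl pH 7.5, 30 mM MgCl2. Compound was preincubated with enzyme for 1 hour at room temperature.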

[4] = Primary qHTS for inhibitors of La Crosse Virus (LACV) - induced cell death in SH-SY5Y cells (AID 1508616);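 further: top concentration of the series differs between compounds; higher means more rescue of cells from virus-induced death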
Procedure, shortened: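 SH-SY5Y, 6000 cells/well; cpd via pin tool in DMSO; LACV 0.01 MOI; 6 d 37C 5% CO2; ATPLite, 5 min RT; luminescence normalized to ±virus DMSO controls.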

[5] = molecular target: Calcium and integrin-binding protein 1 (Homo sapiens) (UniProt Q99828); test: Primary qHTS for Identification of Calcium Integrin Binding Protein 1 (CIB1) Competitor (AID 1508620);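 further: GST tagged CIB1 binding a fluorescein labelled alphaIIb integrin peptide tracer; top concentration of the series differs between compounds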
Procedure, shortened: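 Fluorescence polarization competition: CIB1-GST (1 uM final) preincubated with compound 15 min at room temperature, then FITC-labeled alphaIIb peptide (100 nM final) added for another 15 min. Polarization read at Ex 480/Em 540.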

Chain of Protein phosphatase 1D (Homo sapiens) (O15297 whole entry, looked up): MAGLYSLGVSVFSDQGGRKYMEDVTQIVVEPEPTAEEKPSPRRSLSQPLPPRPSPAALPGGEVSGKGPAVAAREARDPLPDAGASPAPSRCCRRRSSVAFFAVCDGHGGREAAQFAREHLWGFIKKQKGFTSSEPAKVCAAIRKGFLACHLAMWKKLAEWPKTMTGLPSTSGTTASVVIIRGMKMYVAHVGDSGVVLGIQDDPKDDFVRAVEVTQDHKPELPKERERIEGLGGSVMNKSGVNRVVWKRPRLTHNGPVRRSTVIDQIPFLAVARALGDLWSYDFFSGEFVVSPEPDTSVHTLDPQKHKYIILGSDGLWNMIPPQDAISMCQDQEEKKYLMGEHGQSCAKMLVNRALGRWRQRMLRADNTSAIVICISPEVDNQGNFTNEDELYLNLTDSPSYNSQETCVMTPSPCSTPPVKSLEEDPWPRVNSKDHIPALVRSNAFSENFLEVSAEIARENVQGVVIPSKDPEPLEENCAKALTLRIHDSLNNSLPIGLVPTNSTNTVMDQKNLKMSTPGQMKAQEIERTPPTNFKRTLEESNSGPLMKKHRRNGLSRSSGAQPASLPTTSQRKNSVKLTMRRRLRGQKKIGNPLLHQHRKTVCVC
Chain of Calcium and integrin-binding protein 1 (Homo sapiens) (Q99828 whole entry, looked up): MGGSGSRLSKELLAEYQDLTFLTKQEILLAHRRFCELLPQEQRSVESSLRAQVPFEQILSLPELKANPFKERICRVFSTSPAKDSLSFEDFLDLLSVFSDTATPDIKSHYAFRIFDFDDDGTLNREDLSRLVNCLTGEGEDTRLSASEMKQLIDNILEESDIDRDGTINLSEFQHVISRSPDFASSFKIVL

Structure (SMILES)	Potency [1]	Potency [2]	outcome [3]	outcome [4]	Potency [5]
Cc1nc2n(c(=O)c1CCN1CCC(C(=O)c3ccc(F)cc3)CC1)CCS2	inactive	inactive	inactive	inactive	inactive
CCCc1ccc(OCC(=O)N2CCN(C(=O)COc3ccc(CCC)cc3OC)CC2)c(OC)c1	inactive	inactive	inactive	inactive	inactive
COC(=O)c1c(Cl)c(Cl)c(C(=O)OC)c(Cl)c1Cl	inactive	inactive	inactive	inactive	inactive
COc1cc(OC)nc(O[C@H](C(=O)O)C(OC)(c2ccccc2)c2ccccc2)n1	inactive	inactive	inactive	inactive	inactive
CN=C(N)NC(=O)Nc1c(C)cccc1C	inactive	inactive	inactive	inactive	inactive
Cc1cc(CCCOc2c(C)cc(-c3noc(C(F)(F)F)n3)cc2C)on1	inactive	inactive	inactive	inactive	inactive
CCOc1c(N2CCOCC2)cnn(C)c1=O	inactive	inactive	inactive	inactive	inactive
C1N2CN3CN1CN(C2)C3	inactive	inactive	inactive	inactive	inactive
CC(C)=CCNc1ncnc2c1ncn2[C@@H]1O[C@H](CO)[C@@H](O)[C@H]1O	7.45 µM (active)	inactive	inactive	inactive	inactive
Nc1nc(=O)n([C@@H]2O[C@H](CO)[C@@H](O)[C@@H]2F)cc1I	inactive	inactive	inactive	inactive	inactive
OCc1cccnc1	inactive	inactive	inactive	inactive	inactive
CC(CCc1ccc2c(c1)OCO2)NN (stereo not given)	inactive	inactive	inactive	inactive	inactive
